DT40 TDP1 CPT: DT40-hTDP1 cell growth loss with CPT | AID 686979 | actives 12% (n = 420,000) | Potency, µM (series often up to 46.2 µM), most hits filed as inhibitors | chicken DT40 Tdp1-/-;hTDP1 cells + 20 nM CPT, ATP luminescence, 48 h; further: nearly all actives have a fitted effect of over 55% in size
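Chicken DT40 Tdp1-/- cells stably complemented with human TDP1 were seeded at 400 cells/well in medium containing 20 nM camptothecin, exposed to pin-transferred compounds, and grown at 37 °C for at least 48 hr. Viability was read as ATP luminescence.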
IL-1B inflam inh: inflammasome signaling inhibition, IL-1 beta readout | activity change, % at 57.5 µM | actives 4.7% (n = 360,000) | THP-1 LPS/ATP IL-1B secretion, AlphaLISA, 16 h; active compounds read low; in the data active means activity change below about -50%; inconclusive means mostly about -30% to -49%
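Secreted IL-1B measured by AlphaLISA bead assay after 16 h compound exposure of THP-1 cells; compounds (final up to 57.5 uM) added 1 h before LPS (250 ng/mL) and ATP (1.25 mM) stimulation; lower signal means less secretion.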
TDP1 cell noCPT: qHTS for Inhibitors of human tyrosyl-DNA phosphodiesterase 1 (TDP1): qHTS in cells in absence of CPT; DT40 Tdp1-/- hTDP1 cells, no CPT, ATP luminescence, 48 h; Potency, µM (highest dose often 46.2 µM), most hits filed as inhibitors; actives 15% (n = 420,000); AID 686978, 2013; further: nearly all actives have a fitted effect of over 55% in size
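A cellular qHTS used chicken DT40 cells lacking endogenous Tdp1 but carrying stably transfected human TDP1. Compounds were applied without camptothecin, and cell growth kinetics were judged by ATP-dependent luminescence after ≥48 hr.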
HT1080-NT tox: kills 2HG-producing HT-1080-NT fibrosarcoma cells; Potency, µM (doses to about 46.1 µM), actives largely listed as cytotoxic; HT-1080-NT fibrosarcoma viability, CellTiter-Glo ATP luminescence, 48 h; actives 1.6% (n = 360,000); AID 686970;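 further: NT is the 2HG producing partner of a matched IDH1 knockdown line; nearly all actives have a fitted effect of over 55% in size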
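Compounds were tested in concentration-response format on HT-1080-NT cells for 48 hours at 37 degrees C. Cell viability came from CellTiter-Glo luminescence; curves were classified by r2, response magnitude and activity.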
HT1080 IDH1KD tx: kills HT-1080 cells with IDH1 knockdown; HT-1080 IDH1 knockdown viability, ATP luminescence, 48 h; Potency, µM (highest dose often 46.1 µM), hits mostly cytotoxic; actives 2% (n = 360,000)
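Knockdown cells (IDH1KD HT-1080) received compounds 2 h after plating at 750 cells/well and were kept 48 h at 37 °C in 5% FBS RPMI. A CellTiter-Glo luminescence read gave % activity for curve fitting.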
Numbers stand for hits; i = inactive; ? = inconclusive; nt = no result given; [ ] = remark or other dose. The list is not random: actives were taken first. Their share in the collection is about 19%. Unless noted, the call rests on the fitted dose curve; in most records, active means well fitted curve in the direction sought with a large enough effect; inconclusive means small, poorly fitted or top-dose-only effect, or another doubt; inactive means no such curve, though single readings can be large; an effect the other way counts as inactive or inconclusive.

SMILES | DT40 TDP1 CPT | IL-1B inflam inh | TDP1 cell noCPT | HT1080-NT tox | HT1080 IDH1KD tx
CCN(CC(=O)NC(C)C)C(=O)c1ccc(S(=O)(=O)N(C)c2ccccc2OC)cc1 | ? | i | 15µM | i | i
Fc1ccccc1-c1ccc(-c2nc3ccc(Cl)cn3c2Nc2ccc(Cl)cc2)o1 | 4.5µM | nt | 3.5µM | ? | ?
Cc1sc(NC(=O)CN2CCCC2)nc1-c1ccc2c(c1)CCN2C(=O)c1cccc(F)c1 | ? | -66 | 16µM | i | ?
CCN(Cc1ccccc1)C(=O)Cn1c(=O)cc(C)c2c(C)nn(-c3cccc(F)c3)c21 | 18µM | nt | 21µM | nt | nt
COc1ccc(/C=C/C(=O)c2cc(O)ccc2O)cc1 | 16µM | nt | 16µM | nt | nt
COc1cc(Cl)c(C)cc1Nc1nc2ccccc2n2cnnc12 | i | nt | ? | nt | nt
COc1ccc(OC)c(NC(=O)c2c(NCc3ccc(C)o3)sc3c2CCCCC3)c1 | 6.51µM | nt | 7.31µM | nt | nt
Cc1c(C(=O)Nc2cnccn2)oc2ccccc12 | 12µM | i | ? | i | ?
Nc1nc2c(ncn2COC(CO)CO)c(=O)[nH]1 | 1.3µM | i | 2.6µM | i | i
CCOc1cccc(-c2nn3c(-c4cc(C)[nH]n4)nnc3s2)c1 | ? | -76.6 | ? | i | i
CCN([C@H](CO)CC(C)C)S(=O)(=O)c1ccccc1 | ? | i | ? | i | i
COc1ccccc1-c1cc(NC=O)c2ncc(-c3cccc(C(F)(F)F)c3)n2c1 | ? | i | 18µM | i | i
CCN1CCN(C(=O)CCc2nc3ccccc3c(=O)[nH]2)CC1 | ? | i | i | i | i
Cc1ccc(Cn2c(=N)n(CC(=O)c3ccccc3)c3ccccc32)cc1 | 7.31µM | -82.4 | 3.66µM | i | ?
CCC(C(=O)Nc1ccc2[nH]ncc2c1)c1ccccc1 (configuration not stated) | i | i | i | i | i
COc1ccc(C(=O)Nc2ccc(S(=O)(=O)N(C)c3ccccc3)cc2)cc1 | i | -65 | 16µM | i | ?
CCOc1ccc(NC(=O)CN(C)C(=O)c2cn(-c3ccc(C)cc3)nc2-c2cccc(OC)c2)cc1OCC | ? | i | ? | i | i
Cc1ccc(/C=C/c2onc(C)c2S(=O)(=O)N2CCC(C(=O)Nc3cc(F)ccc3F)CC2)cc1 | ? | nt | i | nt | nt
O=C(c1cc(COc2ccc(F)cc2F)on1)N1CCCC(c2ccccc2)C1 (configuration not stated) | i | ? | ? | i | ?
CS(=O)(=O)N1CCN(c2ccccc2NC(=O)CSc2ccc(Cl)cc2)CC1 | ? | i | ? | i | i
CC1(C(=O)NS(=O)(=O)C2CC2)CCCN(C(=O)c2ccccc2OC(F)(F)F)C1 (configuration not stated) | ? | i | 9.2µM | i | i
CCOc1ccc(CCNC(=O)c2cccc(S(=O)(=O)N3CCCCC3)c2)cc1OCC | 13µM | i | 7.31µM | i | i
CCc1cccc2c(C(=S)N3CCCC3)c[nH]c12 | i | i | i | i | i
Cc1ccc(NC(=S)NC2CCN(Cc3ccccc3)CC2)cc1 | ? | i | ? | i | i
Cc1cc(OCC(=O)NCC2CCC(C(=O)O)CC2)c2c(C)c(Cc3ccccc3)c(=O)oc2c1 (configuration not stated) | i | i | i | i | i
Cc1ccccc1S(=O)(=O)NC(=O)C1(C)CCN1C(=O)c1c(C)noc1C (configuration not stated) | i | i | i | i | i
Cc1c(C(=O)NCCCN2CCOCC2)sc2nc(-c3ccc(F)cc3)cn12 | ? | i | ? | ? | i
Cc1cccc(NC(=S)NC2CCCC2)n1 | ? | i | ? | i | i
CC(=O)N1CCC2(CCCN(C(=O)Nc3cccc(C#N)c3)C2)CC1 | i | nt | i | nt | nt
CC1(CCc2ccccc2)NC(=O)N(CC(=O)N2CCCCCC2)C1=O (configuration not stated) | i | i | i | i | i

Screens deposited in PubChem BioAssay by National Center for Advancing Translational Sciences (NCATS).
